Reference: PubChem BioAssay (NCI)
This is part of a sample that, as a whole, favours compounds with a hit. Of some 79,000 tested, about 15% had one in any assay. No stated cut-off is given here; in the data, active means growth inhibition above about 70%; inactive means the rest.

How the values were obtained:
[1] = NCI Yeast Anticancer Drug Screen. Data for the rad50 strain (AID 155);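 further: 0% = growth of vehicle-only cultures of the same strain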; settings: S. cerevisiae rad50 strain growth inhibition; at 50.0 µM; active compounds read high
Method in brief: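 Inhibition values express reduced yeast growth in compound-treated cultures relative to vehicle-treated controls.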

[2] = NCI Yeast Anticancer Drug Screen. Data for the mec2-1 strain (AID 157); settings: S. cerevisiae mec2-1 strain, at 50.0 µM, active compounds read high
Method in brief: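 Compounds were applied to mec2-1 yeast cells. Their growth was then compared with that of vehicle-treated cultures to give growth inhibition.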

[3] = NCI Yeast Anticancer Drug Screen. Data for the sgs1 mgt1 strain (AID 161);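 further: 0% = growth of cultures given vehicle only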; settings: S. cerevisiae sgs1 mgt1 strain, at 50.0 µM, active compounds read high
Method in brief: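 This yeast growth screen uses a strain with defined DNA-repair lesions; compound-treated growth is compared with vehicle-treated growth.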

[4] = NCI Yeast Anticancer Drug Screen. Data for the cln2 rad14 strain (AID 165);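 further: 0% = growth equal to vehicle treated cultures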; settings: S. cerevisiae cln2 rad14 strain, at 50.0 µM, active compounds read high
Method in brief: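 Strain: cln2 rad14 yeast, altered in cell cycle control and DNA damage repair. Read-out: growth inhibition vs vehicle.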

[5] = NCI Yeast Anticancer Drug Screen. Data for the bub3 strain (AID 167); settings: S. cerevisiae bub3 mutant strain, at 50.0 µM, active compounds read high
Method in brief: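 Steps: expose the mutant yeast strain to compound; grow alongside vehicle-treated cultures; measure growth; express inhibition against the vehicle cultures.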

[6] = NCI Yeast Anticancer Drug Screen. Data for the mlh1 rad18 strain (AID 175); settings: S. cerevisiae mlh1 rad18 strain growth inhibition; at 50.0 µM; active compounds read high
Method in brief: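 A repair-deficient yeast strain is exposed to test compound, and growth is scored relative to vehicle-treated controls.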

Measured: growth inhibition

COC(=O)c1nc(N)nc(C(=O)OC)c1C(=O)c1ccccn1
inactive: [1] -12.1% | [2] -19.2% | [3] 1.65% | [4] -20.2% | [5] -11.3% | [6] -1.75%

O=CC(O)C(O)C(O)C1CNC(=S)O1 (stereo unspecified)
inactive: [1] 4.9% | [2] -14.7% | [3] -10.3% | [4] -2.25% | [5] 4.05% | [6] 6.9%

CCc1c2ccccc2cc2ccccc12
inactive: [1] -1% | [2] 1.85% | [3] -16.6% | [4] 9.75% | [5] 1.8% | [6] -5.95%

CCC(C)[N+](=O)[O-] (stereo unspecified)
inactive: [1] 3.6% | [2] -5.1% | [3] -5.55% | [4] -2.15% | [5] 0.75% | [6] 3.1%

Cc1ccc(/C=C2\N=C(N3CCCC(CO)C3)NC2=O)cc1 (stereo unspecified)
inactive: [1] 18.6% | [2] -1.55% | [3] -18.3% | [4] -1.15% | [5] 1.3% | [6] -44%

CCC(C)CCC(C)(O)CC (stereo unspecified)
inactive: [1] 9.7% | [2] -9.9% | [3] -5.4% | [4] -43.1% | [5] 16.2% | [6] 1.35%

N#CC1C2C1C1C=CC2n2c(=O)n(-c3ccccc3)c(=O)n21 (stereo unspecified)
inactive: [1] 3% | [2] 2.5% | [3] 3.25% | [4] 27.4% | [5] 7.15% | [6] 4.95%

Oc1cccc(Oc2cccc(Oc3cccc(O)c3)c2)c1
inactive: [1] -14.4% | [2] -14.2% | [3] -4.3% | [4] -8.65% | [5] 8.35% | [6] -7.85%

O=S(=O)(CCc1ccccc1)c1nc2ccccc2s1
inactive: [1] -1.5% | [2] -1.85% | [3] -2.8% | [4] -11.9% | [5] -37.5% | [6] -11.5%

COc1nc2ccccc2nc1OC
inactive: [1] -14.1% | [2] -8.75% | [3] -5.5% | [4] -14.8% | [5] 4.45% | [6] 4%

CS/N=C(\c1ccccc1)N(C)C
inactive: [1] -23.9% | [2] -4.05% | [3] -1.45% | [4] -25.1% | [5] -1.6% | [6] 3.35%

N#CC(=C1C=CC(=NOC(=O)c2ccccc2)C=C1)c1ccccc1
inactive: [1] -0.75% | [2] 1.2% | [3] 4.8% | [4] -5.75% | [5] -2.7% | [6] -6.85%

COc1ccc(COC(=O)NC2CCCCC2)cc1OC
inactive: [1] 2.5% | [2] 19.9% | [3] 25.1% | [4] -9.95% | [5] 37% | [6] 45.9%

c1ccc(SCc2ccc3c(c2)OCO3)cc1
inactive: [1] 27.4% | [2] 1.4% | [3] 18.2% | [4] 9.25% | [5] 18.8% | [6] 16.8%

N[C@@H](CCC(=O)NC(Cc1ccccc1)C(=O)NCP(=O)(O)O)C(=O)O (stereo partly specified)
inactive: [1] -60.9% | [2] -17.9% | [3] -45.9% | [4] -1.75% | [5] -10.5% | [6] -55.4%

O=C(O)c1cccc2c1cc(Br)c1ccccc12
inactive: [1] 22.6% | [2] 23.2% | [3] 32% | [4] -42.5% | [5] 15.8% | [6] 24.7%

O=C(O)CCc1ccc2ccccc2n1
inactive: [1] 6.3% | [2] -6.6% | [3] -19.8% | [4] -0.05% | [5] -20.6% | [6] -20.2%

Cc1ccc(NC(=S)N2CCCCC2C)cc1C (stereo unspecified)
inactive: [1] 17.9% | [2] 11.7% | [3] 12.7% | [4] 3.1% | [5] 16.6% | [6] -6.15%

Cc1ncc([N+](=O)[O-])n1Cc1nncs1
inactive: [1] -9.35% | [2] -11.4% | [3] -7.95% | [4] -31.9% | [5] -19.3% | [6] -14.2%

COc1ccccc1CC(C)N1CCCC1c1ccccc1 (stereo unspecified)
inactive: [1] -12.1% | [2] -6.8% | [3] -0.9% | [4] -41.6% | [5] 4.65% | [6] 3.4%

Cc1csc(=NCc2cccnc2)n1C
inactive: [1] 14.7% | [2] -9.75% | [3] 23.6% | [4] 23.4% | [5] 19.8% | [6] 15.8%
